# Calls of active or inactive are those of the source. How the source made its calls: active means hit-call score of the fitted dose curve at least 0.9, where 1 is the maximum; inactive means score below 0.9.
# Biological target: Transcriptional activator Myb (Homo sapiens) (UniProt P10242)
# Assay: ATG_Myb_CIS: Attagene CIS-FACTORIAL HepG2 Assay for human Myeloblastosis (Myb) Proto-Oncogene Transcription Factor (AID 2282986)
# Conditions: HepG2 Attagene CIS-FACTORIAL Myb reporter transcription; actives raise or lower the signal
# Method: ATG_CIS is a cell-based, multiplexed-readout assay that uses HepG2, a human liver cell line, with measurements taken at 24 hours after chemical dosing in a 24-well plate.ATG_Myb_CIS is one of 52 assay component(s) measured or calculated from the ATG_CIS assay. It is designed to make measurements of mRNA induction, a form of inducible reporter, as detected with fluorescence intensity signals by Reverse transcription polymerase chain reaction (RT-PCR) and Capillary electrophoresis technology.Data from the assay component ATG_Myb_CIS was analyzed into 1 assay endpoint. This assay endpoint, ATG_Myb_CIS, was analyzed with bidirectional fitting relative to DMSO as the negative control and baseline of activity. Using a type of inducible reporter, measures of mRNA for gain or loss-of-signal activity can be used to understand the reporter gene at the transcription factor-level as they relate to the gene MYB. Furthermore, this assay endpoint can be referred to as a primary readout, because this assay has produced multiple assay endpoints where this one serves a reporter gene function. To generalize the intended target to other relatable targets, this assay endpoint is annotated to the dna binding intended target family, where the subfamily is MYB proteins.
# Human liver HepG2 cells are transiently transfected with multiple reporter transcription units (MRTUs) in 6-well plates using FuGene 6 reagent (Roche; 3 ml FuGene/1 mg DNA). The MRTU constructs are regulated by a cis-regulating element (promoter). […] A major difference between the CIS and TRANS system is that in CIS activities of endogenous TFs are measured, whereas the TRANS assay evaluates changes in activities of exogenous, chimeric NR-Gal4 proteins. […] At the end of 24 hour incubation, total RNA was isolated using TriZol reagent (Invitrogen). The isolated RNA is then reverse-transcribed using oligo(dT) primer and Mo-MLV reverse transcriptase (Invitrogen) with DNAse I (Ambion) treatment for 30 min. The one-tenth of the produced cDNA was amplified by PCR using Taq DNA polymerase (Invitrogen) and two reporter sequence-specific primers. The PCR products were fluorescently labeled by primer extension with 6-arboxyfluorescein (6-FAM) 5'-labeled reporter sequence-specific primer (2 min at 95 C, 20 s at 68 C and 10 min at 72 C) and these products were digested with 5U of HpaI (New England Biolabs) for 2h at 37 C. The fragments were purified using Qiaquick PCR columns (Qiagen), analyzed on an ABI 3130xL genetic analyzer (Applied Biosystems) with peak positions identified by using a set of X-rhodamine (ROX)-labeled MapMarker1000 molecular weight standards (BioVentures). The raw capillary electrophoresis data was processed using Attagraph software (Attagene).
# Sequence of Transcriptional activator Myb (Homo sapiens) (P10242 whole entry, looked up): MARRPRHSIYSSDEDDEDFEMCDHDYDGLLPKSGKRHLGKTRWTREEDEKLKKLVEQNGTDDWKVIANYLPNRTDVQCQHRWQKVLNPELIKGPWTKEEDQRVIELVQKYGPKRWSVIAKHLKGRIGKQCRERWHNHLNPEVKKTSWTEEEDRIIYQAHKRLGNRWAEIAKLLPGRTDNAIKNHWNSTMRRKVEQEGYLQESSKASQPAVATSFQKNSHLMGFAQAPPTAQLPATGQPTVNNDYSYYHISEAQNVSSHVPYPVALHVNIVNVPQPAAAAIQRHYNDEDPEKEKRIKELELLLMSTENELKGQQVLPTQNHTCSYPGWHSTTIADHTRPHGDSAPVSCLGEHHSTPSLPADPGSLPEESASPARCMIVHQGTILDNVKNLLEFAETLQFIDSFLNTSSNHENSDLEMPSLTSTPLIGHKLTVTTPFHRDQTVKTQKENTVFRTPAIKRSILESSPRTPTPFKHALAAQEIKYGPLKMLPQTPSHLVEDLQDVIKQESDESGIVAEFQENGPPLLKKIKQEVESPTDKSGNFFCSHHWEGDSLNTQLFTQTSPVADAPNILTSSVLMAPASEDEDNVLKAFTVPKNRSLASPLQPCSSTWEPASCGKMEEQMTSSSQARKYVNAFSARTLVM
Compound,outcome,AC50
O=S(=O)(Oc1ccc(Cl)cc1)c1ccc(Cl)cc1,inactive,–
O=S(=O)(C(Cl)(Cl)Cl)C(Cl)(Cl)Cl,inactive,–
N#CS,inactive,–
COc1ccc(N)cc1,inactive,–
O=NN1CCOCC1,inactive,–
O=c1oc2ccccc2c(O)c1C(CC(O)c1ccc(-c2ccc(Br)cc2)cc1)c1ccccc1 (stereo not given),inactive,–
CC[N+](CC)(CC)CC,inactive,–
Cc1ccc(CCl)cc1,inactive,–
O=C1C[C@@H]2OCC=C3CN4CC[C@]56c7ccccc7N1[C@H]5[C@H]2[C@H]3C[C@H]46,inactive,–
OCCN(CCO)CCO,inactive,–
NC(=O)CCl,inactive,–
c1cc[c]([Sb]([c]2ccccc2)[c]2ccccc2)cc1,inactive,–
Cc1cc(C)cc(C)c1,inactive,–
CC(=O)CN(CC(C)=O)N=O,inactive,–
N#Cc1ccccc1Cl,inactive,–
CCOP(=O)(OCC)OC(=CCl)c1ccc(Cl)cc1Cl,inactive,–
O=C=Nc1ccc(Cl)cc1,inactive,–
CC(C)(c1ccc(O)c(-c2ccccc2)c1)c1ccc(O)c(-c2ccccc2)c1,inactive,–
CCN(CC)C(=O)C(Cl)=C(C)OP(=O)(OC)OC,inactive,–
BrCc1ccc(Br)cc1,inactive,–

Compound,outcome,AC50
c1ccc(-c2cccc(-c3ccccc3)c2)cc1,inactive,–
C=CCOC(F)(C(F)(F)F)C(F)(F)F,inactive,–
O=S(=O)(c1ccc(Cl)cc1)c1cc(Cl)c(Cl)cc1Cl,inactive,–
NC(=O)c1ccc(N)nc1,inactive,–
Oc1c(Cl)cc(Cl)cc1Cl,inactive,–
CCCCCCCCBr,inactive,–
OC(c1ccc(Cl)cc1)(c1ccc(Cl)cc1)c1cccnc1,inactive,–
CCOP(=O)(OCC)SCCSCC,inactive,–
FC(F)OCC(F)(F)C(F)(F)F,inactive,–
Cc1ccc(OP(=O)(Oc2ccc(C)cc2C)Oc2ccc(C)cc2C)c(C)c1,inactive,–
COP(=S)(OC)Oc1cc(Cl)c(I)cc1Cl,–,49.5 µM (active)
CC(C)(C)c1cc([N+](=O)[O-])cc(C(C)(C)C)c1O,inactive,–
Clc1cccc(Cl)c1Cl,inactive,–
CCOc1ccc(N)cc1,inactive,–
CC(C)O.CC(C)O.OCCN(CCO)CCO.OCCN(CCO)CCO.[Ti],inactive,–
Cc1cccc(N=Nc2ccc(N(C)C)cc2)c1,inactive,–
Nc1ccc(Br)cc1,inactive,–
Cc1cc(SCc2sc(-c3ccc(C(F)(F)F)c(F)c3)nc2C)ccc1OCC(=O)O,inactive,–
C=CC(Cl)CCl (stereo not given),inactive,–
C=C(C)C(=O)OCC(CC)CCCC (stereo not given),inactive,–
